D3 ag: activates the human D3 dopamine receptor; D3R DiscoveRx beta-arrestin cells, luminescence, 90 min; max activation, %; 410,000 tested, 0.58% active; in the data active means max activation above about 30%; further: 0% is about no effect
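Agonist mode: compounds and dopamine controls were applied to plated cells for 90 min at 37 degrees C after an overnight attachment at 1500 cells/well. Luminescent read-out followed 30 - 60 minutes at room temperature with DiscoveRx detection reagent.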
RGS4 inh: blocks human RGS4-accelerated GTP hydrolysis | P49798 | Transcreener GDP fluorescence polarization, RGS4-accelerated GTP hydrolysis | Potency, µM (top dose mostly 114 µM), inactives show at the top dose activity change, negative = inhibition, usual class: inhibitors | 390,000 tested, 0.039% active | AID 504845; further: potency means the concentration at half of the fitted maximal effect; on the % scale 0 is the no-effect control and ±100 the full control effect; nearly all actives have a fitted effect of over 75% in size
Target sequence (P49798 whole entry, looked up): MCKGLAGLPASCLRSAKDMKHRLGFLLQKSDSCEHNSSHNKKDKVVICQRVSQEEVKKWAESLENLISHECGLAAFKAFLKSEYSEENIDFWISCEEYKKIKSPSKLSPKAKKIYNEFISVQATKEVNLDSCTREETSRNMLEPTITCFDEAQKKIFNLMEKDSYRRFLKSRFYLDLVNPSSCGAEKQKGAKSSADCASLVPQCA
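MLSMR compounds (23 nl, pin-transferred) preincubated 10 min at room temperature with a 500nM (2x) first reagent, then RGS4 at 900nM (2x) plus Transcreener GDP mix added; fluorescence polarization (620/688 nm) read before and after 90 min at 30 °C.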
B2AR arrestin: agonists driving beta-arrestin recruitment to human beta2-adrenergic receptor; P07550; beta-arrestin recruitment to beta2AR, cell-based reporter; Potency, µM (top dose mostly 46.1 µM), without a hit: at the top dose activation, most hits filed as activators; 330,000 tested, 0.02% active;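 further: potency means the concentration at half of the fitted maximal effect; 0% = DMSO controls and full agonism = EC100 isoproterenol or metaproterenol; nearly all actives have a fitted effect of over 65% in size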
Target sequence (P07550 whole entry, looked up): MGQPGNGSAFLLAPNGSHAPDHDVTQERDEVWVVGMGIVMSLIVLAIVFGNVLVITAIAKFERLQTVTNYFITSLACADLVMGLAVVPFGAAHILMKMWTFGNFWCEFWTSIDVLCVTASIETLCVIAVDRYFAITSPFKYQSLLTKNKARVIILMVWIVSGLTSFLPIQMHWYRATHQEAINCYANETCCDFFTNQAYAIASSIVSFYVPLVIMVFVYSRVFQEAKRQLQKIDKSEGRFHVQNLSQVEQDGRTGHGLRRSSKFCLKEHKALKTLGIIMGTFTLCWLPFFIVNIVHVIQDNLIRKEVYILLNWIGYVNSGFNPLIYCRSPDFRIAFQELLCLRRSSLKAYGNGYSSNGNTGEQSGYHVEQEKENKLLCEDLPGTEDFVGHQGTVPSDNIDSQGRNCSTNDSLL
BRCA1 expr act: increases BRCA1 expression | MCF7-BRCA1-FFLuc reporter, luminescence, 48 h; response scale: scaled: vehicle 0%, 10 µM genistein 100% | Potency, µM (doses to about 46.1 µM), for inactives: at the highest dose activation, usual class: activators | 380,000 tested, 1.1% active | AID 624202; further: potency means the concentration at half of the fitted maximal effect; nearly all actives have a fitted effect of over 80% in size
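Luminescence from a BRCA1-driven firefly luciferase in MCF7 cells was the read-out, taken 15 min after substrate addition following 48 h compound exposure at 37 °C. Data were normalized to a 10 microM genistein control and DMSO vehicle.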
PTHR1 ag: PTHR1 (human) receptor agonism | AID 743266 | 410,000 tested, 0.075% active | HEK293 GP2 PTHR1 cells, GloSensor cAMP luminescence, 1 h | Potency, µM (titrated, usually from 115 µM), without a hit: at the top dose activation, most hits filed as activators; further: potency means the concentration at half of the fitted maximal effect; nearly all actives have a fitted effect of over 55% in size
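HEK-293-derived GP2 cells expressing PTHR1 and a GloSensor cAMP reporter, 3,000/well, plated overnight, given luciferin plus IBMX (each 0.5 mM as added) for 1 h at 37 °C, then compound for 1 h at 37 °C. Luminescence was read after 15 min at room temperature.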
D3 antag: antagonists of human D3 dopamine receptor. P35462. D3R cells, DiscoveRx beta-arrestin luminescence, antagonist mode; stronger effect = lower value. max response, negative = inhibition, %. 360,000 tested, 2.5% active; in the data active means max response below about -50%; inconclusive means no clear call, values can overlap the other calls; further: on the % scale 0 is the no-effect control and ±100 the full control effect
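Cells expressing the human receptor were seeded at 1500 cells/well, incubated overnight at 37 degrees C in 5% CO2, then exposed to library compounds with dopamine controls for 90 minutes at 37 degrees C before luminescent detection.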
* hit, by the source's call; i = inactive; ? = inconclusive; nt = no result given; [ ] = dose if it differs, or a comment. An excerpt weighted towards active compounds, which were near 3.7% of everything screened. Unless noted, the call rests on the fitted dose curve; in most records, active means well fitted curve in the direction sought with a large enough effect; inconclusive means small, poorly fitted or top-dose-only effect, or another doubt; inactive means no such curve, though single readings can be large; an effect the other way counts as inactive or inconclusive.

SMILES	D3 ag	RGS4 inh	B2AR arrestin	BRCA1 expr act	PTHR1 ag	D3 antag
Fc1ccc(COc2ccc(-c3nnco3)cc2)c(Cl)c1	10.2	-5.6%	0.5%	8.91µM*	-29.1%	24.7
Cn1cccc1C(=O)C(=O)Nc1ccc(F)c(F)c1	-4.7	8.2%	0.0%	5.62µM*	-30.7%	-0.7
O=C(NN1C(=O)/C(=C/c2ccc(O)c(O)c2)SC1=S)c1ccccc1	10.6	-23.2%[56.9 µM]	0.1%	-30.8%	-16.4%	-63.0*
CN(C)c1cc(Nc2ccc(O)cc2)c([N+](=O)[O-])c2nonc12	-13.3	-12.0%[11.4 µM]	-0.7%	-4.5%	?	-3.8
Cc1cc(CN(C)C(=O)c2ccc3nc(Cc4ccccc4F)oc3c2)on1	8.2	17.9%	-0.4%	?	-47.9%	-3.3
CNc1ncnc2c1ncn2[C@H]1CN(Cc2cccc3ccccc23)C[C@@H](CO)O1	110.8*	nt	nt	-3.4%	-16.0%	25.4
Cn1nnnc1SCc1cccc(CSc2nnnn2C)n1	11.0	18.9%	-1.0%	1.1%	i	7.9
CCOc1ccc2oc(C(=O)Nc3ccc(N4CCOCC4)cc3)c(C)c2c1	4.9	-24.3%	nt	38.7%	-8.3%[57.5 µM]	28.5
O=C(/C=C/c1ccccc1)Nc1cccc(C(=O)NC2CC2)c1	3.7	-5.1%	nt	?	-45.3%	24.1
COc1cc2c(cc1OC)CN(CCC(C)c1ccc(Cl)cc1)CC2 (stereo unspecified)	-13.9	11.2%	nt	-14.1%	i	-91.1*
CC(C)C[C@@H](CN)NC(=O)c1nc[nH]c1C(=O)N[C@@H](C)C(=O)CNC[C@H](C)NC(=O)c1nc[nH]c1C(=O)N[C@@H](Cc1ccccc1)C(=O)O	-16.9	-4.8%	nt	3.5%	-6.6%	-24.4
Brc1ccc(OCCCCN2CCCCC2)cc1	-6.5	27.8%	-0.3%	19.9%	i	-55.4*
COC1=CC(=O)C=C(OC)C1(O)CC(C)=O	0.0	-41.8%	nt	-13.1%	-7.9%	-55.6*
Cc1ccc(OC(C)C(=O)N=Nc2c(O)[nH]c3ccc([N+](=O)[O-])cc23)cc1 (stereo unspecified)	1.8	0.9%	0.0%	-41.8%	-94.4%	-18.1
O=c1oc(CCCO)cc2ccc(C#Cc3ccsc3)cc12	27.1	16.4%	0.6%	56.2%	-31.5%	58.9
CC1CCN(CC(O)COc2cccc(F)c2)CC1 (stereo unspecified)	-21.6	-4.5%	0.1%	-13.0%	-15.2%	-57.1*
COc1ccccc1-c1noc(CCC(=O)N2CCN(c3cc(C)ccc3C)CC2)n1	48.7*	3.7%	-0.4%	0.8%	-95.8%	63.8
O=C1C=C(OCCCl)CC(c2cccc(Cl)c2)O1 (stereo unspecified)	5.5	nt	nt	nt	-19.3%	2.7
CC(NCc1ccccc1)C1COc2ccccc2O1 (stereo unspecified)	4.9	-8.9%	0.1%	-31.5%	-5.6%	-1.0
O=C1COc2ccc(OCc3ccc(F)cc3)cc21	-13.8	-17.0%	-0.2%	2.82µM*	-18.7%	?
COc1ccc(C(=S)N2CCN(C)CC2)cc1Br	-10.0	-15.5%	-0.7%	-1.3%	-16.3%[57.5 µM]	0.0
CCN(C[C@H]1N[C@@](CC)(C(=O)OC)[C@H]2C(=O)N(Cc3ccccc3)C(=O)[C@@H]12)C(=O)c1ccc(C)cc1	55.2*	6.6%	-0.9%	-4.0%	i	82.5
Cc1ccc(NCC(=O)N/N=C/c2cc(O)ccc2[N+](=O)[O-])cc1	7.1	9.7%	0.2%	9.0%	i	0.0
COc1cc(C(=O)N/N=C/c2cc([N+](=O)[O-])cs2)cc(OC)c1OC	-17.6	-27.0%	0.6%	-39.1%	i	-50.1*
O=C(CCN1C(=O)c2cccc3cccc(c23)C1=O)N1CCOCC1	-3.5	-3.9%	-0.1%	12.6µM*	i	1.4
SMILES	D3 ag	RGS4 inh	B2AR arrestin	BRCA1 expr act	PTHR1 ag	D3 antag
CC1CCc2sc(C(=O)NN=C3CCC(c4ccccc4)CC3)cc2C1 (stereo unspecified)	-5.4	-32.6%	-0.9%	-2.7%	i	-1.3
Cc1cc2ccccc2n1CCNC(=O)C(C)Oc1ccccc1 (stereo unspecified)	-17.6	-2.8%	-0.8%	-4.8%	i	-59.8*
CSc1nc(Nc2ccc(C)cc2C)cc(-c2ccccc2)n1	32.5*	16.6%	nt	nt	i	nt
CCOC(=O)C1CCN(Cc2ccc(C(=O)OC)cc2)CC1	-32.7	8.4%	?	2.5%	i	-52.8*
O=C(Nc1scc(-c2ccc(F)cc2)c1C(=O)O)c1ccco1	4.8	-0.7%	-0.3%	92.2%	-15.2%[57.5 µM]	-26.7
COc1ccc(-c2sc3ccc(OC)cc3c2C#CCCO)cc1	11.9	-20.2%	-0.9%	-49.0%	-11.2%	25.8
COC(=O)[C@@H]1CCCN1C(=O)CCc1nnc(CCC2CCCCC2)o1	-9.0	16.5%	-0.4%	11.2µM*	-23.5%	-11.3
CCOC(=O)C1CCN(C(=O)CSc2cc(=O)n(CC)c3ccccc23)CC1	-21.6	9.9%	-0.4%	46.7%	18.2%	-78.9*
CCN(Cc1ccccc1)C(=O)CCS(=O)(=O)c1ccc2c(c1)n(C)c(=O)c(=O)n2C	-8.0	6.4%	-0.4%	7.3%	i	0.0
COCCOCCn1c(/C=C/c2ccccc2)nc2ccccc21	-5.3	?	-0.7%	20.7%	-23.3%	1.2
Cc1ccc2cccc(S(=O)(=O)N3CCCc4ccccc43)c2n1	5.0	-6.2%	-0.1%	-21.4%	-31.4%	9.0
O=C(Nc1nc(-c2nc3ccccc3s2)cs1)c1ccc(S(=O)(=O)N2CCOCC2)cc1	50.9*	1.9%	0.0%	-40.1%	-28.1%[57.5 µM]	48.1
CCCc1ccc2oc(C(=O)NCCc3cnn(C)c3)c(C)c2c1	0.6	3.2%	-0.2%	8.91µM*	-50.7%	?
COCCn1c(C)cc(C(=O)COC(=O)c2ccc(NC(=O)CC#N)cc2)c1C	1.7	?	0.1%	2.82µM*	-28.0%	-2.0
Cc1onc(-c2c(Cl)cccc2Cl)c1C(=O)N1CCCc2ccccc21	21.4	0.0%	0.0%	-79.8%	-1.1%[57.5 µM]	-16.8
O=C(NCCC1=CCCCC1)C1CCN(C(=O)N2CCOc3ccc(Cl)cc32)CC1	-4.4	-9.5%	nt	nt	i	nt
Cc1ccc(CNC(=O)c2cn(C3CCCCC3)c(=O)c3c2c2ccccc2n3C)o1	-1.5	?	6.8%	-58.8%	i	-75.2*
CC(C)=CCc1c2c(c3occ(-c4ccc(O)c(O)c4)c(=O)c3c1O)C=CC(C)(C)O2	-9.3	-42.4%	nt	-103.3%	-88.7%	2.1
COc1ccc2[nH]c3c(c2c1)CCN1C(=O)C(CC(=O)NCCC2=CCCCC2)C[C@H](C(=O)N(C(C)C)C(C)C)[C@@]31C (stereo partly specified)	30.5*	0.1%	0.2%	-68.5%	i	-3.3
FC(F)(F)c1ccnc(N2CCN(Cc3cnc(-c4ccccc4)[nH]3)CC2)c1	-17.7	6.6%	3.3%	-13.1%	i	-77.5*
CC(=O)Nc1ccc(/C=C/c2nc(-c3ccccc3O)n(-c3ccccc3)n2)cc1	0.6	-20.9%	nt	nt	-10.9%	nt
